PubChem BioAssay (NCATS)
Values joined by “and” are separate entries in the source; they are usually repeats but may differ in a detail not shown here. Equal values may be shown once. Results filed as inconclusive are left out. Active and inactive are the calls of the source. The call rests on the fitted dose curve; in most records, active means well fitted inhibition curve with a large enough effect; inconclusive means small, poorly fitted or top-dose-only effect; inactive means flat fitted curve, though single readings scatter.

Columns and labels:
CRL-7250 = normal cell line; test: Cytotoxic Profiling of Annotated Libraries Using Quantitative High-Throughput Screening (AID 1296008); conditions: Five cell lines viability, CellTiter-Glo ATP luminescence, 48-72 h; max response: active compounds read low; on max response: on the % scale 0 is the no-effect control and ±100 the full control effect
Method in brief: (§1)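 Cells exposed to compounds for 48 or 72 hr at 37 degrees Celsius. Viability read as ATP-coupled luminescence with CellTiter-Glo after 10 min at room temperature.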

HaCat = test: as above; conditions: Five cell lines viability, CellTiter-Glo ATP luminescence, 48-72 h; max response: active compounds read low
Method in brief: as §1

KB-3-1 = test: as above; conditions: Five cell lines viability, CellTiter-Glo ATP luminescence, 48-72 h; max response: active compounds read low
Method in brief: as §1

HEK293 = test: as above; conditions: Five cell lines viability, CellTiter-Glo ATP luminescence, 48-72 h; max response: active compounds read low
Method in brief: as §1

GB4 = test: qHTS profiling for inhibitors of Plasmodium falciparum proliferation (AID 504749); conditions: P. falciparum in erythrocytes, SYBR Green DNA, 72 h; series mostly up to 28.7 µM
Method in brief: (§2)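 P. falciparum-infected erythrocytes (0.3% parasitemia, 2.5% hematocrit) incubated with compound 72 h at 37 C, 5% CO2. Parasite DNA detected by SYBR Green after lysis, overnight at room temperature; normalised to 0.29 uM artemisinin and DMSO.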

HB3 = test: as above; conditions: P. falciparum in erythrocytes, SYBR Green DNA, 72 h; series mostly up to 28.7 µM
Method in brief: as §2

JCK = test: as above; conditions: P. falciparum in erythrocytes, SYBR Green DNA, 72 h; series mostly up to 28.7 µM
Method in brief: as §2

N140 = test: as above; conditions: P. falciparum in erythrocytes, SYBR Green DNA, 72 h; series mostly up to 28.7 µM
Method in brief: as §2

P93_24 = test: as above; conditions: P. falciparum in erythrocytes, SYBR Green DNA, 72 h; series mostly up to 28.7 µM
Method in brief: as §2

PC15 = test: as above; conditions: P. falciparum in erythrocytes, SYBR Green DNA, 72 h; series mostly up to 28.7 µM
Method in brief: as §2

PC26 = test: as above; conditions: P. falciparum in erythrocytes, SYBR Green DNA, 72 h; series mostly up to 28.7 µM
Method in brief: as §2

PC49 = test: as above; conditions: P. falciparum in erythrocytes, SYBR Green DNA, 72 h; series mostly up to 28.7 µM
Method in brief: as §2

SC27B = test: as above; conditions: P. falciparum in erythrocytes, SYBR Green DNA, 72 h; series mostly up to 28.7 µM
Method in brief: as §2

TAB109 = test: as above; conditions: P. falciparum in erythrocytes, SYBR Green DNA, 72 h; series mostly up to 28.7 µM
Method in brief: as §2

TAB113 = test: as above; conditions: P. falciparum in erythrocytes, SYBR Green DNA, 72 h; series mostly up to 28.7 µM
Method in brief: as §2

TAB165 = test: as above; conditions: P. falciparum in erythrocytes, SYBR Green DNA, 72 h; series mostly up to 28.7 µM
Method in brief: as §2

ICS = test: as above; conditions: P. falciparum in erythrocytes, SYBR Green DNA, 72 h; series mostly up to 28.7 µM
Method in brief: as §2

PAD = test: as above; conditions: P. falciparum in erythrocytes, SYBR Green DNA, 72 h; series mostly up to 28.7 µM
Method in brief: as §2

W2 = test: as above; conditions: P. falciparum in erythrocytes, SYBR Green DNA, 72 h; series mostly up to 28.7 µM
Method in brief: as §2
Further: nearly all actives have a fitted effect of over 60% in size.
Potency means the concentration at half of the fitted maximal effect.

CC(C)(C)C(=O)Oc1ccc2c(c1)nc(NC(=O)c1cccc([N+](=O)[O-])c1)n2CCCO
inactive: outcome (CRL-7250) | max response (HaCat) -9.39% | max response (KB-3-1) 7.62%

CC(C)C[C@H](CC(=O)O)C(=O)N[C@@H](Cc1c[nH]c2ccccc12)C(=O)N[C@@H](C)c1ccccc1
inactive: max response (CRL-7250) -5.99% | max response (HaCat) 3.15% | max response (KB-3-1) 5.47%

Cc1ccn(-c2ccc(-c3ncco3)cc2)c(=O)c1-c1ccc2nc(N)ncc2c1
inactive: max response (HaCat) -12.1% and -22.1% | max response (KB-3-1) 0.602% and 6.68%
active: Potency (CRL-7250) 1.66 µM and 5.17 µM

O=c1c(-c2ccc(O)cc2)coc2cc(O[C@@H]3O[C@H](CO)[C@H](O)[C@H](O)[C@H]3O)ccc12
inactive: max response (CRL-7250) -13.5% | max response (HaCat) -4.86% | outcome (KB-3-1)

CC(C)OC(=O)CCCC=CC[C@@H]1[C@H](C=C[C@@H](O)COc2cccc(C(F)(F)F)c2)[C@H](O)C[C@@H]1O
active: Potency (HEK293) 11.8 µM

C=CCc1ccc(O)c(-c2ccc(O)c(CC=C)c2)c1
inactive: max response (HEK293) -27.3%
active: Potency (HaCat) 20.9 µM

Cc1ccc(C(C)(O)c2nc3ccccc3s2)c(C)c1 (stereo not given)
inactive: max response (CRL-7250) 0.7% | max response (KB-3-1) 4.83%

NC(=O)c1cccc(-c2cc(Nc3ccc(OC(F)(F)F)cc3)ncn2)c1
inactive: max response (CRL-7250) -7.69% and -0.175% | outcome (HaCat) | max response (KB-3-1) -13.5%

CC1(C)O[C@H]2C[C@@H]3[C@H]4CCC5=CC(=O)C=C[C@]5(C)[C@@]4(F)[C@@H](O)C[C@]3(C)[C@]2(C(=O)CO)O1
inactive: Potency (GB4) | Potency (HB3) | outcome (JCK) | Potency (N140) | outcome (P93_24) | outcome (PC15) | Potency (PC26) | outcome (PC49) | Potency (SC27B) | outcome (TAB109) | Potency (TAB113) | Potency (TAB165) | max response (CRL-7250) -11.3% | max response (HaCat) -12.9% | max response (KB-3-1) 1.25%

O=C1c2c(O)cc(O)cc2O[C@H](c2cc(O)c(O)c(O)c2)[C@H]1O
inactive: max response (CRL-7250) 1.37% | max response (HaCat) -8.4% | max response (KB-3-1) 4.36%

CC(C)(C(=O)NCC(F)(F)C(F)(F)F)C(=O)N[C@@H]1C(=O)Nc2ccccc2-c2ccccc21
inactive: max response (CRL-7250) -11.4% | max response (HaCat) -2.21% | outcome (KB-3-1)

CC/C(=C(\c1ccccc1)c1ccc(OCCN(C)C)cc1)c1ccccc1
active: Potency (GB4) 10.7 µM | Potency (ICS) 12.6 µM | Potency (W2) 13.5 µM
inactive: Potency (HB3) | outcome (JCK) | outcome (PAD) | outcome (PC49) | max response (CRL-7250) -3.24% | max response (HaCat) -10.4% | max response (KB-3-1) -11%

COc1cccc2c1CCCC2CCCN1CCN(C2CCCCC2)CC1 (stereo not given)
active: Potency (HEK293) 14.8 µM
inactive: max response (HaCat) -16.8%

COc1cc(O)c2c(c1)C(=O)c1cc(C)cc(O)c1C2=O
inactive: outcome (CRL-7250) | max response (HaCat) -5.67% | max response (KB-3-1) -1.03%

CC[C@H]1OC(=O)[C@H](C)C(=O)[C@H](C)[C@@H](O[C@H]2O[C@H](C)C[C@H](N(C)C)[C@@H]2O)[C@](C)(OC)C[C@@H](C)C(=O)[C@H](C)[C@H]2N(CCCCn3cnc(-c4cccnc4)c3)C(=O)O[C@]12C
inactive: max response (CRL-7250) -7.01% | max response (HaCat) -0.424% | max response (KB-3-1) 2.84%

CCCCCN(C)CCC(O)(P(=O)(O)O)P(=O)(O)O
inactive: Potency (HB3) | outcome (P93_24) | Potency (TAB165)

COc1ccc(Cc2nccc3cc(OC)c(OC)cc23)cc1OC
inactive: Potency (HB3) | Potency (TAB113) | Potency (TAB165)
